The campaign covered roughly 290,000 compounds. About 890 (0.31%) were called active. The sample holds actives, similar compounds and a random draw of the others, so the mix is not that of the screen. Rule as the data show it: active = inhibition mostly above about 52% (no sharp cut-off); inactive = mostly below about 76%.
Assay: cell-free HIV fusion peptide-binding blockers – biochemical, uHTS, fluorescence dequenching, primary screen (AID 1986)
Details: 30 min, stronger effect = higher value
[1] = measured here: repeat confirmation average inhibition, at 18.6 µM

| SMILES | inhibition (at 20 µM) | inhibition [1] |
| --- | --- | --- |
| Cc1ccc(S(=O)(=O)NC(=O)c2ccc(Br)o2)c(C)c1 | -0.8% (inactive) |  |
| Cc1cccc2c1N(C(=O)c1ccco1)C(C)(C)c1ssc(=S)c1-2 | -4.4% (inactive) |  |
| Cc1c(OC(C)C(=O)NCCCN2CCCC2=O)ccc2c3c(c(=O)oc12)CCCC3 (centres undefined) | -2.1% (inactive) |  |
| Cc1ccccc1N1C(=O)c2cccc3c(N(C)CCO)ccc(c23)C1=O | 2.4% (inactive) |  |
| O=C(O)C(c1ccccc1)N1C(=O)/C(=C\c2ccc(-c3ccccc3Cl)o2)SC1=S (centres undefined) | 94.5% (active) | 110% |
| CCS(=O)(=O)C1=NSC2=NC(=O)/C(=C\c3ccc(OC(=O)c4ccco4)c(OC)c3)C(=N)N21 | 20.4% (inactive) |  |
| CCCCCCCNC(=O)C1(CC2CC(c3ccc(Cl)cc3)=NO2)CCN(C(=O)OC(C)(C)C)CC1 (centres undefined) | 0.6% (inactive) |  |
| COc1ccc(/C=C(\C#N)c2nc3ccc(C)cc3[nH]2)cc1Oc1ccc(C(F)(F)F)cc1[N+](=O)[O-] | 10% (inactive) |  |
| Cc1ccc(Cl)cc1N1CCN(S(=O)(=O)c2ccc3c(c2)NC(=O)C(C)C(=O)N3)CC1 (centres undefined) | 1.3% (inactive) |  |
| Cc1ccc(N=C2NC(=O)/C(=C\c3ccco3)S2)cc1 | 57.5% (active) |  |
| Cc1cc(C)n2nc(C(F)(F)F)c(-c3ccccc3)c2n1 | 0.5% (inactive) |  |
| O=C1/C(=C\c2cc(Cl)c(O)c(Cl)c2)SC(=S)N1Cc1ccccc1 | 159% (inactive) |  |
| CCCCCCc1cc2cc(-c3nnc(-c4ccccc4OC)o3)c(=O)oc2cc1O | 81.8% (inactive) | 45.4% |
| N#C/C(=C\c1ccc(-c2ccccc2C(=O)O)o1)c1nc2ccccc2[nH]1 | 29.4% (inactive) |  |
| O=C1/C(=C/c2ccco2)Oc2c1ccc(O)c2CN1CCCCC1 | 58.1% (active) |  |
| CN1CC=C2C(C#N)=C(N)C(C#N)(C#N)C(Cc3ccccc3)C2C1 (centres undefined) | 52.9% (active) |  |
| CCNC(=O)COc1ccc(OCc2ccccc2)cc1 | 2% (inactive) |  |
| O=C(NN1C(=O)/C(=C/C=C/c2ccco2)SC1=S)c1ccccc1O | 65.1% (inactive) | 46.4% |
| O=C(COc1ccc(Br)cc1Cl)NC(=S)Nc1ccccn1 | -1.1% (inactive) |  |
| O=C(Nc1nc(-c2ccco2)c(-c2ccco2)s1)C1CC(=O)N(c2ccc3c(c2)OCCO3)C1 (centres undefined) | 59.5% (active) |  |
| Cc1cccc(NC(=O)c2ccc(NCCc3ccccc3)c([N+](=O)[O-])c2)c1 | 96.9% (active) | 58.9% |
| CCOC(=O)N1CCc2c(sc3ncn(C)c(=O)c23)C1 | -2.6% (inactive) |  |

| SMILES | inhibition (at 20 µM) | inhibition [1] |
| --- | --- | --- |
| N=C1/C(=C\c2coc3ccccc3c2=O)C(=O)N=C2SC(c3ccncc3)=NN12 | 146% (inactive) |  |
| COc1ccc2nc(C)cc(NCc3ccc(F)cc3)c2c1 | 65.2% (active) | 53% |
| CCOC(=O)N1CCC(N2C(=O)c3ccccc3C2Nc2cc(C)cc(C)c2)CC1 (centres undefined) | -0.9% (inactive) |  |
| COc1cc(/C=N\Nc2ccc([N+](=O)[O-])cc2)ccc1OCC(=O)Nc1ccc(C)c(C)c1 | 27.8% (inactive) |  |
| COC(=O)c1cccc(NC(=O)/C=C/c2ccc([N+](=O)[O-])cc2)c1 | 0.8% (inactive) |  |
| Cc1c(Br)c(=O)oc2c(Br)c(O)c(O)cc12 | 30.9% (inactive) |  |
| COc1ccc(NC(=O)CC2Nc3cccc4cccc(c34)NC2=O)cc1 (centres undefined) | 51.5% (inactive) | -2.3% |
| CCCCN(C)CCNC(=O)c1ccc(Cn2c(=S)[nH]c3ccc(Br)cc3c2=O)cc1 | -3.1% (inactive) |  |
| O=c1[nH]c2c(cc1CNCCN1CCOCC1)c(-c1cccc(F)c1)nn2-c1ccccc1 | -1.4% (inactive) |  |
| N#C/C(=C\c1ccc(N2CCOCC2)o1)c1nc2ccccc2[nH]1 | 48.3% (inactive) |  |
| COc1ccccc1N1C(=O)C2C(C(=O)c3ccccc3)=NN(c3ccccc3)C2C1=O (centres undefined) | 72.1% (inactive) | 33.6% |
| CCC(C)NC(=O)COC(=O)c1cccnc1Nc1ccccc1F (centres undefined) | 0.1% (inactive) |  |
| CCN1CC=C2C(C#N)=C(N)C(C#N)(C#N)C(c3cc(Cl)ccc3Cl)C2C1 (centres undefined) | 2.6% (inactive) |  |
| CCCCC1=CC2=CC(=O)C(C)(OC(=O)C3CCCC3)C(=O)C2=CO1 (centres undefined) | 68.3% (active) |  |
| COC(=O)[C@H](CCSC)NC(=O)NCCC1=CCCCC1 | 0.8% (inactive) |  |
| CCCn1cnc2scc(-c3ccc(C)cc3)c2c1=O | -1.9% (inactive) |  |
| Cc1c(NC(=O)COC(=O)/C=C/c2ccc(Cl)cc2)c(=O)n(-c2ccccc2)n1C | -0.5% (inactive) |  |
| O=c1c2[nH]c3cccc(Cl)c3c2ncn1Cc1ccncc1 | 0.2% (inactive) |  |
| CN(C)CCCN(C(=O)/C=C/c1cccs1)c1nc2c(F)cccc2s1 | 0.3% (inactive) |  |
| CCOc1ccc(NC(=O)CSc2nc3ccsc3c(=O)n2CCC(=O)O)cc1 | 2.5% (inactive) |  |
| CN(C)[C@@H]1C(=O)C(C(N)=O)=C(O)[C@@]2(O)C(=O)C3=C(O)c4c(O)ccc(Cl)c4[C@@H](O)[C@H]3C[C@@H]12 | 58.4% (active) |  |
| Cc1ccc(N=C2NC(=O)S/C2=C\c2ccco2)cc1 | 47.8% (inactive) |  |

| SMILES | inhibition (at 20 µM) | inhibition [1] |
| --- | --- | --- |
| O=C1NC(=Nc2ccccc2)/C(=C/c2ccco2)S1 | 47.9% (inactive) |  |
| Oc1ccc(N=C/C=C/c2cccc(Br)c2)cc1-c1nc2ccccc2s1 | 61.8% (inactive) | 5.5% |
| COc1ccc(CNC(=O)Oc2ccccc2)cc1Cl | -0.6% (inactive) |  |
| COC(=O)CN1C(=S)N(c2ccc(OC)cc2)C(=O)/C1=C/c1ccc(N2CCOCC2)cc1 | 73.4% (active) |  |
| CN(C)c1ccc(/C=C2\N=C(C(C)(C)C)OC2=O)cc1 | 28.5% (inactive) |  |
| COc1ccccc1/C=C(/C(=O)NCCCn1ccnc1)c1ccccc1 | 0.9% (inactive) |  |
| O=S(=O)([N-]c1nc2ccccc2nc1-[n+]1ccc(-c2ccncc2)cc1)c1ccccc1 | 83.2% (active) |  |
| O=C(NCc1ccco1)c1ccc(Cl)nc1 | -2% (inactive) |  |
| Cc1ccc(NC(=O)/C=C/c2ccco2)nc1 | 56.5% (active) |  |
| CCCOc1ccc(-c2nn(-c3ccccc3)cc2/C=C2\SC(=S)N(C3CCS(=O)(=O)C3)C2=O)cc1 (centres undefined) | -1.7% (inactive) |  |
| CC1(C)NC(=O)N(CC(O)CN(Cc2ccccc2)Cc2ccccc2)C1=O (centres undefined) | 0.1% (inactive) |  |
| O=[N+]([O-])c1cccc(S(=O)(=O)c2ccc(N3CCCCC3)c([N+](=O)[O-])c2)c1 | 2.4% (inactive) |  |
| CCCN(C(=O)CN1C(=O)NC2(CCCCCC2)C1=O)C1CCS(=O)(=O)C1 (centres undefined) | 0.3% (inactive) |  |
| Cc1ccc(OCCNS(=O)(=O)c2cccs2)cc1 | -0.8% (inactive) |  |
| Cc1ccc(C)c2[nH]c(=O)c(CN(Cc3cccs3)C(=S)NCc3ccco3)cc12 | 16.7% (inactive) |  |
| COc1ccc(-c2csc(NC(=O)c3ccccc3NS(=O)(=O)c3ccc(F)c(F)c3)n2)cc1 | 65% (active) |  |
| COC(=O)c1cc(C(=O)c2ccc(Cl)cc2)n2c(=O)/c(=C\N(C)C)sc12 | 97.1% (active) | 68.7% |
| CCOc1cc(/C=N/NC(=O)CN2CCCCC2)ccc1OCc1ccc(Cl)cc1 | -0.7% (inactive) |  |
| O=c1c2c([nH]n1-c1ccccc1)CCSC2 | 3.5% (inactive) |  |
| CCOc1cc2c(cc1/C=C/C(=O)O)OC(C)C2 (centres undefined) | -2.8% (inactive) |  |
| CN(C)c1ccc(/C=C2\CCC/C(=C\c3ccccc3)C2=O)cc1 | 80.8% (active) | 70.4% |
| O=c1c(-c2nc3ccccc3o2)c2oc3ccccc3n2c2ccccc12 | -2.3% (inactive) |  |

| SMILES | inhibition (at 20 µM) | inhibition [1] |
| --- | --- | --- |
| Cc1cc(C)c(NC(=O)CSc2nc3ncc(Cl)cc3[nH]2)c(C)c1 | 2.2% (inactive) |  |
| Cc1c(C)n(Cc2ccc(F)cc2)c2ccc(C(=O)NCCN3CCOCC3)cc12 | -1.7% (inactive) |  |
| CC1=NN(c2ccccc2)C(=O)/C1=C\c1c(C)[nH]n(-c2ccccc2)c1=O | -0.3% (inactive) |  |
| O=c1cc2oc3cc(O)c(O)cc3c(-c3ccccc3[N+](=O)[O-])c-2cc1O | 34.3% (inactive) |  |
| Cc1ccc(/C=[N+](/C)[O-])cc1 | -1.3% (inactive) |  |
| COc1ccccc1OCC(=O)Nc1ccc(S(=O)(=O)Nc2onc(C)c2C)cc1 | -0.4% (inactive) |  |
| CCCCC[C@H](O)/C=C/[C@@H]1[C@@H](C/C=C\CCCC(=O)O)[C@H]2CO[C@@H]1C2 | 3.4% (inactive) |  |
| COC(=O)c1cc(S(=O)(=O)NCC2CCN(Cc3cccc(Cl)c3)CC2)c[nH]1 | -0.3% (inactive) |  |
| CC(C)(C)c1ccc(NC(=S)NCCc2ccccn2)cc1 | -0.5% (inactive) |  |
| Cc1cc(C)c2nc(-c3ccccn3)cc(C(=O)Nc3ccc(S(=O)(=O)Nc4cc(C)on4)cc3)c2c1 | 59% (inactive) | 21.6% |
| CCNc1ccc(Br)cc(C(=O)/C=C/c2ccc(Cl)cc2Cl)c1=O | 63.3% (inactive) | 13.7% |
| O=C1C=C(N2CCCCCC2)C2(CCCCC2)O1 | 0.8% (inactive) |  |
| Cc1cc(-n2nc3ccccc3n2)c(O)c([N+](=O)[O-])c1 | 0.3% (inactive) |  |
| COc1ccc(C2/C(=C(/O)c3ccc(F)cc3)C(=O)C(=O)N2c2ccccn2)cc1OC (centres undefined) | 0.2% (inactive) |  |
| O=C1C(=Cc2cccn2-c2ccccc2)C(=O)c2ccccc21 | 50.1% (inactive) | 28.2% |
| C=CCOc1ccc(C2/C(=C(\O)c3ccc4c(c3)OCCO4)C(=O)C(=O)N2CCCN2CCOCC2)cc1 (centres undefined) | -1.6% (inactive) |  |
| COc1ccc(NC(=S)NNc2ccc(S(=O)(=O)Nc3ccccc3C(=O)O)cc2[N+](=O)[O-])cc1 | 52.4% (active) |  |
| Oc1ccccc1/C=N/n1c(-c2ccccc2)n[nH]c1=S | 0.3% (inactive) |  |
| Clc1ccc2nc3c4ccccc4cnn3c2c1 | 0% (inactive) |  |
| C[C@H]1c2cccc(O)c2C(O)=C2C(=O)[C@]3(O)C(O)=C(C(N)=O)C(=O)[C@@H](N(C)C)[C@@H]3[C@@H](O)[C@@H]21 | 16% (inactive) |  |
